Results as given in PubChem BioAssay (NCI).
About 79,000 compounds went through this panel and 15% of them were active in at least one assay; those are over-represented in the sample as a whole. Calls of active or inactive are those of the source. Rule as the data show it: active = growth inhibition above about 70%; inactive = the rest.

Legend:
[1] = NCI Yeast Anticancer Drug Screen. Data for the rad50 strain (AID 155);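 also: 0% = growth of vehicle-only cultures of the same strain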; details: S. cerevisiae rad50 strain growth inhibition; at 50.0 µM; active compounds read high
How it was run: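 Relative growth inhibition (compound vs vehicle) was measured in yeast with a defined repair-gene alteration.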

[2] = NCI Yeast Anticancer Drug Screen. Data for the mec2-1 strain (AID 157); details: S. cerevisiae mec2-1 strain, at 50.0 µM, active compounds read high
How it was run: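 Mutant yeast (mec2-1) grown with compound; growth inhibition relative to vehicle control reported.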

[3] = NCI Yeast Anticancer Drug Screen. Data for the sgs1 mgt1 strain (AID 161);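 also: 0% = growth of cultures given vehicle only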; details: S. cerevisiae sgs1 mgt1 strain, at 50.0 µM, active compounds read high
How it was run: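 Yeast cells carrying a defined DNA-repair defect were exposed to test compounds. Growth inhibition was measured relative to vehicle-treated controls.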

[4] = NCI Yeast Anticancer Drug Screen. Data for the cln2 rad14 strain (AID 165);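 also: 0% = growth equal to vehicle treated cultures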; details: S. cerevisiae cln2 rad14 strain, at 50.0 µM, active compounds read high
How it was run: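 Readout is yeast growth inhibition versus vehicle-treated controls, using a strain with cln2 and rad14 alterations exposed to compound.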

[5] = NCI Yeast Anticancer Drug Screen. Data for the bub3 strain (AID 167); details: S. cerevisiae bub3 mutant strain, at 50.0 µM, active compounds read high
How it was run: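 Screening used yeast with an engineered genetic alteration affecting cell cycle control. Compound-exposed cultures were compared with vehicle cultures, and reduced growth was taken as inhibition.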

[6] = NCI Yeast Anticancer Drug Screen. Data for the mlh1 rad18 strain (AID 175); details: S. cerevisiae mlh1 rad18 strain growth inhibition; at 50.0 µM; active compounds read high
How it was run: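 Genetically defined yeast (DNA repair-deficient) exposed to compounds; growth inhibition determined relative to vehicle.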

Measured: growth inhibition

O=C(CCc1cccs1)OC1CCCCC1
inactive: [1] 9% | [2] 7.05% | [3] 4.4% | [4] 13.6% | [5] 9.35% | [6] 20.9%

CCOC(=O)C(NNc1ccccc1)C(=O)C(F)(F)F (stereo unspecified)
inactive: [1] 10.9% | [2] 3.2% | [3] -9.3% | [4] -18.8% | [5] 1.35% | [6] 18.6%

N#C/C(=C\c1ccccc1)c1ccc(F)cc1F
inactive: [1] 33.2% | [2] 30.6% | [3] 6.15% | [4] 6.55% | [5] 6.55% | [6] 9.7%

COC1OCC(O)C(O)C1OC (stereo unspecified)
inactive: [1] -11% | [2] -13.4% | [3] -16.2% | [4] -25.1% | [5] -8.55% | [6] -19.1%

CC1COC(C(C)C)(C(C)C)O1 (stereo unspecified)
inactive: [1] -8.6% | [2] -30.1% | [3] -4.2% | [4] -10% | [5] -2.7% | [6] 22.4%

CCO/C=C1/N=C(c2cc([N+](=O)[O-])cc([N+](=O)[O-])c2C)OC1=O
inactive: [1] 10.6% | [2] 6.85% | [3] -6.45% | [4] -58.2% | [5] -35% | [6] 15.1%

N#COc1ccc(-c2ccccc2)cc1
inactive: [1] -38.5% | [2] -8.35% | [3] -12.2% | [4] -15.2% | [5] -9.25% | [6] 0.8%

CCCCCCCCCCCCCCCCSc1cccc(C)c1
inactive: [1] 17.7% | [2] 3.65% | [3] 22.1% | [4] -13.2% | [5] 1.3% | [6] 17.1%

CCc1n[nH]c(=O)n1/N=C/c1ccc(C)cc1
inactive: [1] -0.2% | [2] -3.3% | [3] -4.85% | [4] -0.3% | [5] 3.8% | [6] -2.25%

CC(C)CC(C)OB(OC(C)CC(C)C)OC(C)CC(C)C (stereo unspecified)
inactive: [1] -11.2% | [2] -24.1% | [3] -4.3% | [4] -16.9% | [5] 0.7% | [6] -14.6%

O=C1CC2(CCN(Cc3ccccc3)CC2)C(=O)N1N1CCCCC1
inactive: [1] 50.9% | [2] 33.3% | [3] 57.8% | [4] 41.9% | [5] 43.8% | [6] 50.4%

NC(=O)C(Cc1ccccc1Cl)c1ccccc1 (stereo unspecified)
inactive: [1] -7.6% | [2] -2.9% | [3] -2.75% | [4] -43% | [5] -8.35% | [6] 12.7%

O=c1oc2c3ccc4ccccc4c3n(CCN3CCCCC3)c2c2ccccc12
inactive: [1] 30.4% | [2] 53.6% | [3] 22.9% | [4] 32.5% | [5] 44.3%
active: [6] 77.1%

CC1CN(CNC(=O)NCN2CC(C)OC(C)C2)CC(C)O1 (stereo unspecified)
inactive: [1] 15.7% | [2] -3.7% | [3] 24.8% | [4] 11.9% | [5] 0.95% | [6] -0.8%

NC(=S)N/N=C/c1cccc(CC(O)(C(F)(F)F)C(F)(F)F)n1
inactive: [1] 2.6% | [2] 7.1% | [3] 3.7% | [4] -28.4% | [5] -2.1% | [6] 24%

NC(=Nc1ccc(Br)cc1)/N=C(/N)Nc1cccc(S(=O)(=O)Nc2ncc(Cl)cn2)c1
inactive: [1] 10.2% | [2] -8.75% | [3] 25.2% | [4] 15.8% | [5] 1.95% | [6] 4.95%

Cn1c([N+](=O)[O-])cnc1CN1CCN(CCO)CC1
inactive: [1] -2.9% | [2] -6.95% | [3] -39.1% | [4] 26.7% | [5] -20.3% | [6] 3%

O=c1[nH][nH]c(=O)c2[nH]cnc12
inactive: [1] -11.9% | [2] -8.2% | [3] 29.1% | [4] -62.6% | [5] -6.3% | [6] -10%

Cc1[nH]c(=O)[nH]c(=O)c1/C=C/C(=O)NC(CO)CS(=O)CS(C)=O (stereo unspecified)
inactive: [1] 3.85% | [2] -11.2% | [3] 9.75% | [4] 13.1% | [5] 5.6% | [6] -10.4%

CC1=C(Br)C(=O)C(c2c(C)cc(C)cc2C)=C(Br)C1=O
active: [1] 97.5% | [2] 98% | [3] 98.2% | [4] 92.8% | [5] 97.5% | [6] 98.5%

Cc1ccc(S(=O)(=O)NNCCC#N)cc1
inactive: [1] -5% | [2] 6.05% | [3] -4.35% | [4] -0.15% | [5] -4.9% | [6] 7.75%

CCCCCCCCCCCCCCCCSc1ccc2ccccc2c1
inactive: [1] 37.9% | [2] -13.8% | [3] 41.3% | [4] -7.5% | [5] -3.45% | [6] 0.2%

COc1cc2c(cc1OC)C(C(c1ccccc1)c1ccccc1)N(C)CC2 (stereo unspecified)
inactive: [1] 9.9% | [2] 9.25% | [3] -16.7% | [4] 20.6% | [5] 3.25% | [6] 20.6%

CCOC(=O)C1SC(=Nc2ccc(Cl)c(Cl)c2)N=C1C (stereo unspecified)
inactive: [1] -29.9% | [2] -2.8% | [3] -6.4% | [4] 5.9% | [5] -11.7% | [6] -10.1%

N#CC1(C#N)C(c2ccccc2)C1(C#N)C(N)=O (stereo unspecified)
inactive: [1] -13.2% | [2] 11.4% | [3] -22.9% | [4] -20.6% | [5] -6.7% | [6] -27.5%

O=Cc1c[nH]c2ccccc12
inactive: [1] -7.7% | [2] 9.95% | [3] 22.8% | [4] -15.6% | [5] 1.85% | [6] 6.25%

COC(=O)c1ccc(C(=O)OC)c2nc3cc(C)ccc3nc12
inactive: [1] -39.1% | [2] -2.3% | [3] -16.2% | [4] 10.1% | [5] 8.65% | [6] 14.4%

CC(C)=CCNc1ncnc2c1ncn2CCC#N
inactive: [1] -24.1% | [2] -6.55% | [3] -16.9% | [4] 5.1% | [5] -35.8% | [6] -21.4%

NC(CCC1CCCCC1)C(=O)O (stereo unspecified)
inactive: [1] -7.75% | [2] 6.8% | [3] 0.5% | [4] -3.65% | [5] 22.6% | [6] 3.7%

O=c1[nH]c2nc[nH]c(=O)c2[nH]1
inactive: [1] 0.25% | [2] -7.6% | [3] 5.1% | [4] -11.8% | [5] -6.05% | [6] 6.05%

COC(=O)C1CC[N-]CC1.COC(=O)C1CC[N-]CC1.[Cl][Pt+2][Cl]
inactive: [1] -0.15% | [2] 6.9% | [3] -6.8% | [4] -24.4% | [5] -4.15% | [6] 21.2%

CCNC(=O)C(C(=O)O)c1ccccc1 (stereo unspecified)
inactive: [1] 1.8% | [2] -5.55% | [3] 5.15% | [4] -21.1% | [5] -13.9% | [6] 5.2%

NC(=O)NOCC(N)C(=O)O (stereo unspecified)
inactive: [1] -7.2% | [2] 1.8% | [3] 1.15% | [4] -41.3% | [5] 5.35% | [6] -2.9%

CC(=O)C=NCC(=O)O
inactive: [1] -2.45% | [2] -3.4% | [3] -32.2% | [4] -24.8% | [5] -26.6% | [6] -8.8%

Cc1c(Cl)cccc1NC(=O)Nc1ccccc1
inactive: [1] -1.35% | [2] 3.3% | [3] -6.25% | [4] -8.1% | [5] 4.1% | [6] 7.65%

O=C(O)c1cc(S(=O)(=O)O)ccc1O
inactive: [1] 9.7% | [2] 18% | [3] -9.9% | [4] -29.9% | [5] -16.7% | [6] -13.2%

Cc1ccc(C)[nH]1
inactive: [1] -2.85% | [2] 7.35% | [3] -8.45% | [4] 53.2% | [5] -4.4% | [6] 18.1%

O=C1C(=O)N(c2cc(Cl)ccc2Cl)C(=O)C(=O)C1c1nc2ccccc2s1
inactive: [1] -7.8% | [2] 18.6% | [3] 0.3% | [4] -18.8% | [5] 9.4% | [6] -19.4%

CCc1c2c(cc3c1CC1(C3)Cc3cc4c(c(C(=O)OC)c3C1)CCCC4)CCCC2 (stereo unspecified)
inactive: [1] -18.8% | [2] -16.4% | [3] -20.8% | [4] 9.65% | [5] -14% | [6] -25.9%

CC(C)c1ccc(OC(=O)N(c2ccccc2)c2ccccc2)cc1
inactive: [1] 12.4% | [2] 15% | [3] -5.35% | [4] 3.5% | [5] -1.6% | [6] -2.8%

CCOC(=O)c1ccc(N(C=O)CCC(OCC)OCC)cc1
inactive: [1] -2.25% | [2] -5.75% | [3] 4.35% | [4] -49.4% | [5] 17.9% | [6] -0.3%
